# Lassa entry: Lassa virus entry inhibition; 18,000 tested, 4.1% active; Potency, µM (titrated, usually from 49.2 µM), for the others: at the top dose activity change, negative = inhibition, most hits filed as inhibitors; Lassa virus pseudotyped entry inhibition, cell-based qHTS; AID 720533
# Marburg entry: inhibitors of Marburg virus binding or entry into cells; 18,000 tested, 6.5% active; Potency, µM (top dose mostly 49.2 µM), without a hit: at the top dose activity change, negative = inhibition, hits mostly inhibitors; Marburg virus pseudotype entry/binding inhibition, cell-based
# Active calls of the source: *; ? = inconclusive; . = no result shown; ! = not active in a repeat; [ ] = another dose, or the depositor's remark. Rows were chosen to be rich in hits. Some 8% of all compounds tested hit in one or more screens of this group. Calls come from the whole dose curve; tested in HEK293 cells. % is set by controls: 0 for no effect and ±100 for the full control effect; potency is the fitted concentration of half-maximal effect.
SMILES,Lassa entry,Marburg entry
CN1[C@@H]2CC[C@H]1CC(OC(c1ccc(F)cc1)c1ccc(F)cc1)C2 (stereo partly specified),14µM*,7.9µM*
CCN1CCC[C@H]1CNC(=O)c1c(O)c(Cl)cc(Cl)c1OC,-2%,14%
CC1CC(C)C(=O)[C@H](C(O)CC2CC(=O)NC(=O)C2)C1 (stereo partly specified),5.6µM*,2.5µM*
COc1cc(C(=O)OC(COCCC(C)C)CN2CCOCC2)cc(OC)c1OC (stereo unspecified),-24%,1%
CCCCC(=O)O[C@@]1(C(=O)CO)C(C)CC2C3CCC4=CC(=O)C=C[C@@]4(C)[C@]3(F)C(O)C[C@]21C (stereo partly specified),-2%,-13%
CC(C)OC(C)C,-10%,-7%
CNCCCC1c2ccccc2C=Cc2ccccc21,?,7.1µM*
CN(C)Cc1ccccc1-c1nc(NCc2ccccc2)c2ccccc2n1,?,10µM*
C#C[C@@]1(OC(C)=O)CC[C@@H]2[C@@H]3CCC4=C[C@@H](OC(C)=O)CC[C@H]4[C@H]3CC[C@]21C,-10%[17.8 µM],1%[17.8 µM]
Cc1cc(C(=O)NCc2nnc3n2CCN(Cc2ccc(C)c(C)c2)CC3)c(C)o1,-14%,-15%
COc1ccc(-c2ccccc2[C@H]2[C@@H]3C=CC[C@@H](C)[C@@H]3C(=O)N2Cc2ccccc2)cc1,?,14µM*
NC(N)=Nc1nc(CSCC/C(N)=N\S(N)(=O)=O)cs1,-11%,6%
NC(=NCCCCCCN=C(N)/N=C(\N)Nc1ccc(Cl)cc1)/N=C(\N)Nc1ccc(Cl)cc1,10µM*!,?
O=S(=O)(O)CC(S)CS (stereo unspecified),?,-12%
CC(=O)Oc1ccc2c(c1)CCC1C2CC[C@]2(C)C(=O)CCC12 (stereo partly specified),-14%,3%
NC[C@H](O)c1ccc(O)c(O)c1,0%,28µM*
C[C@@H]1CN(Cc2ccc3c(c2)CN(Cc2nc(-c4ccccc4)cs2)CCO3)C[C@H](C)O1,-6%,-16%
CCCC[C@]12Cc3cc(C#N)ccc3[C@H](O1)c1c(cc(C)n(Cc3ccccc3)c1=O)O2,-8%[8.59 µM],-23%[8.59 µM]
CC(C)Nc1oc(-c2ccccc2)nc1C=Cc1ccccc1,7%[8.59 µM],-31%[8.59 µM]
CCCCc1c(O)n(-c2ccccc2)[nH]c1=O,10µM*,-2%
Cc1ccc2c(=O)c3cccc(CC(=O)O)c3oc2c1C,0%,10%
CN(C)C(=O)n1nnnc1Cc1ccc(-c2ccccc2)cc1,-26%,?
Oc1ccc(Cl)cc1Cc1ccccc1,25µM*,-16%[107 µM]
COc1cccc2c1C(=O)c1c(O)c3c(c(O)c1C2=O)C[C@](O)(C(C)=O)C[C@H]3O[C@@H]1C[C@H](N)[C@H](O)[C@H](C)O1,1µM*,?
COC(=O)[C@@H]1CCCN1Cc1ccc2c(c1)CN(Cc1cccn1-c1ncccn1)CCO2,-18%,-14%
SMILES,Lassa entry,Marburg entry
C=CCC(C)(O)c1cccc(Br)c1 (stereo unspecified),-10%,-15%
CC[C@H](C)[C@H](NC(=O)[C@H](Cc1ccc(O)cc1)NC(=O)[C@@H]1CCCN1C(=O)[C@@H](NC(=O)[C@@H](N)CCCCN)[C@@H](C)CC)C(=O)N[C@@H](CC(C)C)C(=O)O,-10%,18%
COc1ccc2c(c1)[nH]c1c(C)nccc12,4%,22µM*
COC(=O)CC=C[C@@H](C)[C@@H](C=NOCC[C@@H]1C=C[C@H](OC(C)=O)[C@@H](COC(C)=O)O1)NS(=O)(=O)c1ccc(C)cc1,-19%[8.59 µM],53%[8.59 µM]
CCN1C(=NCc2cccc(Cl)c2)NC(c2cccc(C(F)(F)F)c2)C(C(=O)OC)=C1C (stereo unspecified),?,-25%[8.59 µM]
CC[N+](CC)(CC)CCC(O)(c1ccccc1)C1CCCCC1 (stereo unspecified),-10%[17.8 µM],5%[17.8 µM]
CCCCN1CCCC1C(=O)Nc1c(C)cc(C)cc1C (stereo unspecified),3%,-10%
COCCOC(=O)C1=C(C)NC(C)=C(C(=O)OC(C)C)[C@H]1c1cccc([N+](=O)[O-])c1,-6%[17.8 µM],-2%[17.8 µM]
Cc1nc2sccn2c(=O)c1CCN1CCC(=C(c2ccc(F)cc2)c2ccc(F)cc2)CC1,35µM*,?
O=C(CCCN1CCC(n2c(=O)[nH]c3ccccc32)CC1)c1ccc(F)cc1,-18%[17.8 µM],9%[17.8 µM]
COc1cccc(-c2ccnc(-n3ncc(C(=O)NCc4cccnc4)c3C3CC3)n2)c1,-22%,-24%
O=C1CC[C@]2(O)[C@H]3Cc4ccc(O)c5c4[C@@]2(CCN3CC2CC2)[C@@H]1O5,-14%[17.8 µM],6%[17.8 µM]
CCOC(=O)CNC(=O)O[C@@H]1C(=O)c2cc(Br)ccc2O[C@H]1c1cccc(OC)c1,2%,11%
COc1ccc2[nH]c(-c3cccc(F)c3)cc(=O)c2c1,-11%,?
O=S(=O)(NCCc1ccc(F)cc1)c1ccccc1Br,-12%,17%
CCOC(=O)CN1C(=O)CC(C[C@@H](O)C2C[C@@H](C)C[C@H](C)C2=O)CC1=O (stereo partly specified),-7%,-3%
Cc1c(C(=O)NCCN2CCC(c3ccccc3)CC2)cnn1-c1nccc(-c2cccs2)n1,-26%,13µM*
CC(C)(C)OC(=O)NCCCC1=CC2=CC(=O)C(C)(OC(=O)c3cnc4ccccc4n3)C(=O)C2=CO1 (stereo unspecified),-12%,1%
C[C@@H]1[C@H]2CC[C@@H]3[C@@H]4CC=C5C[C@@H](N(C)C)CC[C@]5(C)[C@@H]4CC[C@@]32CN1C,-9%[17.8 µM],5.6µM*
O=S(=O)(NCCNC/C=C/c1ccc(Br)cc1)c1cccc2cnccc12,-7%,13µM*
COc1cc(C=NNc2ncnc3c2cnn3-c2ccccc2)ccc1O,?,14µM*
COc1ccc2ccccc2c1CN1CCC2(CCC(CNC(=O)c3ccccc3)O2)CC1 (stereo unspecified),-11%,13µM*
CC(=O)Oc1cc(-c2coc3cc(OC(C)=O)c(OC(C)=O)c(OC(C)=O)c3c2=O)cc(OC(C)=O)c1OC(C)=O,-5%,14µM*
COC(=O)[C@H]1[C@H]2C[C@@H]3c4[nH]c5ccccc5c4CCN3C[C@H]2C[C@@H](OC(=O)c2cc(OC)c(OC)c(OC)c2)[C@@H]1OC,3.5µM*,?
C=CC(C1=CC(=O)C(OC)=CC1=O)c1ccc(O)cc1 (stereo unspecified),-10%,31%
SMILES,Lassa entry,Marburg entry
c1ccc(C(O[C@H]2CCCN(CCc3ccc4c(c3)OCO4)C2)c2ccccc2)cc1,-4%,?
CN(C)CC/C=C1/c2ccccc2COc2ccccc21,3%,?
Cc1c(C(=O)NCCCN2CCCC2=O)cnn1-c1ncc2c(n1)-c1ccccc1CC2,25%,-14%
O=C(N[C@H]1N=C(c2ccccc2F)c2cccc3c2N(CC3)C1=O)c1cc2ccccc2[nH]1,-29%,14%
O=C(c1cnn(-c2nccc(-c3ccco3)n2)c1C1CC1)N1CCCCC1c1cccnc1 (stereo unspecified),-27%,-4%
Oc1cc2c(cc1O)[C@H]1c3ccc(O)c(O)c3OC[C@@]1(O)C2,-14%,?
COc1ccccc1-c1ccnc(-n2ncc(C(=O)NCc3cccc(C)n3)c2C)n1,-7%,1%
COc1cc([C@@H]2c3cc4c(cc3C(O[C@@H]3O[C@@H]5CO[C@@H](C)O[C@H]5[C@H](O)[C@H]3O)C3COC(=O)[C@@H]32)OCO4)cc(OC)c1OP(=O)(O)O (stereo partly specified),3.2µM*,2.8µM*
CCCCc1nc2c(c3c1C[C@H](C)OC3)CN(C(=O)Cc1cccc(OC)c1)CC2,-15%[8.59 µM],2%[8.59 µM]
CCCCNc1ccc(C(=O)OCCN(C)C)cc1,-2%,?
CCN(CC)CCCC(C)Nc1c2ccc(Cl)cc2nc2ccc(OC)cc12 (stereo unspecified),?,1.1µM*
